Experimental findings from PubChem BioAssay (EPA / NIEHS) are described below.

SMILES strings stand for the structures. Inconclusive results are not listed. Active and inactive are the calls of the source. Rule for the calls: active = hit-call score of the fitted dose curve at least 0.9, where 1 is the maximum; inconclusive = response in the unintended direction; inactive = score below 0.9.

Chain of human Norepinephrine Transporter (NET), SLC6A2 (gene 6530) (P23975 whole entry, looked up): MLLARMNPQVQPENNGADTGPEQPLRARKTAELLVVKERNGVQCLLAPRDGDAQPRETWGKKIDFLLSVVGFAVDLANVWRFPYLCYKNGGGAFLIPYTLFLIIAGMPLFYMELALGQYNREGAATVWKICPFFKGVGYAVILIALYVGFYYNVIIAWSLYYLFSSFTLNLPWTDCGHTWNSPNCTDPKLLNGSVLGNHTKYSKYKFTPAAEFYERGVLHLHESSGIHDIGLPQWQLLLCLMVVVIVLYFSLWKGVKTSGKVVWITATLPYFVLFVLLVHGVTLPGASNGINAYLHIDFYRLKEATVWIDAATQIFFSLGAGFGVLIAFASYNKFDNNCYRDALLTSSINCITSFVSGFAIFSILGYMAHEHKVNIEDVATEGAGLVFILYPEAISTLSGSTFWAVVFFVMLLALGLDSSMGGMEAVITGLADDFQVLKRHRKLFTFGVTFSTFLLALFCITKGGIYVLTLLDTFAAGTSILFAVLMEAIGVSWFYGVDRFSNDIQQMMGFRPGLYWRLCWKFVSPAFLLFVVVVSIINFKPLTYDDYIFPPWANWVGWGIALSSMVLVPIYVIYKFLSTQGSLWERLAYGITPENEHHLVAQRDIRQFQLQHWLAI

The test has as its target human Norepinephrine Transporter (NET), SLC6A2 (gene 6530) (UniProt P23975). Nature of the test: NVS_TR_hNET: NovaScreen (NVS) Transporter Assay for human Norepinephrine Transporter (NET) (AID 2283377).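 Note: cell-free membrane protein extracted from CHO cells expressing human NET.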 On the procedure: NVS_TR_hNET is a biochemical, single-readout assay that uses extracted gene-proteins from CHO in a cell-free assay. Measurements were taken 1 hour after chemical dosing in a 96-well plate.NVS_TR_hNET is one of one assay component(s) measured or calculated from the NVS_TR_hNET assay. It is designed to make measurements of radioligand binding, a form of binding reporter, as detected with scintillation counting signals by Filter-based radiodetection technology.Data from the assay component NVS_TR_hNET was analyzed into 1 assay endpoint. This assay endpoint, NVS_TR_hNET, was analyzed in the positive analysis fitting direction relative to DMSO as the negative control and baseline of activity. Using a type of binding reporter, loss-of-signal activity can be used to understand changes in the binding as they relate to the gene SLC6A2. Furthermore, this assay endpoint can be referred to as a primary readout, because the performed assay has only produced 1 assay endpoint. To generalize the intended target to other relatable targets, this assay endpoint is annotated to the transporter intended target family, where the subfamily is neurotransmitter transporter.
Binding assays used specific radioligands (tritiated, iodinated) with non-radioactive competitive displacement ligands in agonist or antagonist protocols (as indicated) and various reference compounds and inhibitors to titrate specific binding to receptors and transporters. Most enzyme assays (CYPs, kinases, phosphatases, proteases, HDACs) used recombinant protein and specific substrates (fluorescence mostly, some colorimetric and radioactive) and inhibitors, followed by a biochemical separation of substrate and product. All assays for the biochemical HTS were initially run in duplicate at a single concentration (10 uM for CYP450 assays and 25 uM for all others). […] Each assay was run with positive and negative controls, and concurrent controls on every plate. The follow-up (secondary) screen tested active chemical-pairs in concentration series, as well as a few additional assays not tested in the primary screen, some selected negative inactives, and several cases re-run in the concentration series for confirmatory purposes.
As for `O=C(O)c1cccc(C[C@@H]2COc3ccc(OCc4nc5cc(F)ccc5s4)cc3[C@@H]2O)c1`, the molecule was classed as inactive.

Regarding `c1ccc2cc3ccccc3cc2c1`, the AC50 was 6.95 µM (active).

Take `CNC(C)=O`: the result was inactive.

As to `CCCCCCCCCCCCCCCCOS(=O)(=O)O`, the AC50 was 19.6 µM (active).

Regarding `c1ccc(C(O[C@@H]2CCCN(CCc3ccc4c(c3)OCO4)C2)c2ccccc2)cc1`, the AC50 is 4.2 µM (active).

With `CCN(CC)C(=S)SSC(=S)N(CC)CC`, the AC50 is 0.344 µM (active).

In the case of `C=CCc1cc(S(=O)(=O)c2ccc(O)c(CC=C)c2)ccc1O`, the AC50 is 6.96 µM (active).

Take `CCCCC(CC)C(=O)OCCOCCOCCOC(=O)C(CC)CCCC` (stereo not given): the molecule was called inactive.

For the molecule `COc1cc(C(C)C)c2c(c1)S(=O)(=O)N(COc1cc(=O)n3cccc(OCCN4CCCCC4)c3n1)C2=O`, the AC50 was 4.47 µM (active).

Take `OCCOCCOCCO`: the result was inactive.
